From PubChem BioAssay AID1159580 (chemical genetic matrix, 2015)
Screen size: about 5,500 compounds; about 2,000 (36%) were called active. Inconclusive results (about 18%) are left out. No stated cut-off is given here; in the data, active means normalized growth mostly below about 0.91 (no sharp cut-off); inconclusive means no clear call, values can overlap the other calls; inactive means mostly above about 0.92. Some of the results follow.

Assay: chemical genetic growth profiling, strain panel (AID 1159580);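 further: tested at 20 µM; growth read once vehicle control cultures reached saturation at 30 °C; 1 = growth at the plate median or of vehicle wells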
Details: S. cerevisiae deletion strains, growth OD

Measured: normalized growth

Clc1ccc(C(c2ccc(Cl)cc2)C(Cl)(Cl)Cl)cc1
inactive: locus YAL013W, strain DEP1, stronger effect = lower value 1 | locus YAL021C, strain ccr4, stronger effect = lower value 1.01 | locus YAL026C, strain drs2, stronger effect = lower value 1.01 | locus YAL030W, strain snc1, stronger effect = lower value 1 | locus YBL061C, strain skt5, stronger effect = lower value 1.01 | locus YBR009C, strain hhf1, stronger effect = lower value 0.998 | locus YBR021W, strain FUR4, stronger effect = lower value 0.999 | locus YBR023C, strain chs3, stronger effect = lower value 1.01 | locus YBR171W, strain sec66, stronger effect = lower value 1.01 | locus YBR229C, strain ROT2, stronger effect = lower value 1.02 | locus YBR231C, strain swc5, stronger effect = lower value 1.01 | locus YBR279W, strain paf1, stronger effect = lower value 1.01 | locus YCL011C, strain gbp2, stronger effect = lower value 1.01 | locus YCL016C, strain dcc1, stronger effect = lower value 1.01 | locus YCL029C, strain bik1, stronger effect = lower value 1.01 | locus YCL061C, strain MRC1, stronger effect = lower value 1.01 | locus YCL069W, strain vba3, stronger effect = lower value 0.999 | locus YCR088W, strain abp1, stronger effect = lower value 1.01 | locus YDL005C, strain med2, stronger effect = lower value 1 | locus YDL035C, strain GPR1, stronger effect = lower value 0.983 | locus YDL040C, strain nat1, stronger effect = lower value 1.01 | locus YDL074C, strain BRE1, stronger effect = lower value 1.02 | locus YDL101C, strain DUN1, stronger effect = lower value 1.02 | locus YDL134C, strain PPH21, stronger effect = lower value 1.02 | locus YDL185W, strain tfp1, stronger effect = lower value 0.999 | locus YDL192W, strain arf1, stronger effect = lower value 1 | locus YDR001C, strain nth1, stronger effect = lower value 1.01 | locus YDR069C, strain doa4, stronger effect = lower value 0.992 | locus YDR101C, strain arx1, stronger effect = lower value 0.993 | locus YDR137W, strain rgp1, stronger effect = lower value 1.01 | locus YDR150W, strain NUM1, stronger effect = lower value 1.03 | locus YDR159W, strain sac3, stronger effect = lower value 1.01 | locus YDR162C, strain NBP2, stronger effect = lower value 1.01 | locus YDR195W, strain ref2 1.04 | locus YDR297W, strain sur2, stronger effect = lower value 1.01 | locus YDR318W, strain mcm21, stronger effect = lower value 0.999 | locus YDR334W, strain swr1, stronger effect = lower value 1.02 | locus YDR335W, strain msn5, stronger effect = lower value 1.01 | locus YDR388W, stronger effect = lower value 0.993 | locus YDR392W, strain spt3, stronger effect = lower value 0.977 | locus YDR502C, strain sam2, stronger effect = lower value 0.999 | locus YEL003W, strain gim4, stronger effect = lower value 1.01 | locus YEL037C, strain rad23, stronger effect = lower value 1.01 | locus YEL061C, strain CIN8 (second series), stronger effect = lower value 1.01 | locus YEL061C, strain CIN8, stronger effect = lower value 1.02 | locus YER015W, strain faa2, stronger effect = lower value 1.01 | locus YER016W, strain bim1, stronger effect = lower value 1 | locus YER110C, stronger effect = lower value 0.997 | locus YER111C, strain swi4, stronger effect = lower value 1.01 | locus YER155C, strain BEM2 (second series), stronger effect = lower value 1 | locus YER155C, strain BEM2, stronger effect = lower value 1.02 | locus YER167W, strain BCK2, stronger effect = lower value 1.01 | locus YFR010W, strain ubp6, stronger effect = lower value 1.01 | locus YGL078C, strain dbp3, stronger effect = lower value 1 | locus YGL086W, strain mad1, stronger effect = lower value 1.01 | locus YGL167C, strain pmr1, stronger effect = lower value 1.01 | locus YGL173C, strain kem1, stronger effect = lower value 0.995 | locus YGL227W, strain vid30, stronger effect = lower value 1.01 | locus YGL240W, strain doc1, stronger effect = lower value 0.997 | locus YGL248W, strain PDE1, stronger effect = lower value 1.02 | locus YGL253W, strain hxk2, stronger effect = lower value 1 | locus YGR078C, strain PAC10, stronger effect = lower value 1.01 | locus YGR135W, strain pre9, stronger effect = lower value 1 | locus YGR229C, strain SMI1, stronger effect = lower value 0.997 | locus YGR252W, strain gcn5, stronger effect = lower value 0.916 | locus YHR013C, strain ard1, stronger effect = lower value 1.03 | locus YHR027C, strain rpn1, stronger effect = lower value 1 | locus YHR030C, strain SLT2, stronger effect = lower value 1.03 | locus YHR079C, strain IRE1 (second series), stronger effect = lower value 0.999 | locus YHR094C, strain hxt1, stronger effect = lower value 1 | locus YHR129C, strain ARP1, stronger effect = lower value 1.03 | locus YHR142W, strain chs7, stronger effect = lower value 1.01 | locus YHR200W, strain rpn10, stronger effect = lower value 0.991 | locus YIL066C, strain RNR3, stronger effect = lower value 1.01 | locus YIL073C, strain SPO22, stronger effect = lower value 0.972 | locus YIL125W, strain kgd1, stronger effect = lower value 1 | locus YIR030C, strain dcg1, stronger effect = lower value 0.993 | locus YJL092W, strain hpr5, stronger effect = lower value 1 | locus YJL095W, strain BCK1 (second series), stronger effect = lower value 1.01 | locus YJL095W, strain BCK1, stronger effect = lower value 1.02 | locus YJL115W, strain asf1, stronger effect = lower value 1.02 | locus YJL129C, strain trk1, stronger effect = lower value 0.993 | locus YJL134W, strain LCB3, stronger effect = lower value 1.02 | locus YJL154C, strain vps35, stronger effect = lower value 1.02 | locus YJL164C, strain tpk1, stronger effect = lower value 1.01 | locus YJL166W, strain qcr8, stronger effect = lower value 1 | locus YJL168C, strain set2, stronger effect = lower value 1.01 | locus YJL187C, strain SWE1 (second series), stronger effect = lower value 1.02 | locus YJL187C, strain SWE1, stronger effect = lower value 1.01
